Experiment in all cases: qHTS profiling for inhibitors of Plasmodium falciparum proliferation (AID 504749); further: nearly all actives have a fitted effect of over 60% in size
What all share (details): P. falciparum in erythrocytes, SYBR Green DNA, 72 h; series mostly up to 28.7 µM
(In general: In qHTS, concentration-response curves come from the screen itself.)

Assay [1] concerns ATS95. A digest of the protocol: (§1)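 Infected RBCs, 0.3% parasitemia/2.5% Hct final; cpd 72 h, 37 C, 5% CO2; lysis buffer with saponin/triton/SYBR Green I, o/n RT dark; FI 485/535; norm. to artemisinin (0.29 uM) and DMSO.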
The test system of assay [2] is C2A. A digest of the protocol: as §1
Assay [3] relates to CP185. A digest of the protocol:
as §1

Assay [4] relates to CP191. The procedure, abridged:
as §1

In assay [5] the test system is CP192. A digest of the protocol:
as §1

Assay [6] relates to CP194. A digest of the protocol:
as §1

The subject of assay [7] is CP201. A digest of the protocol:
as §1

The test system of assay [8] is CP203. The procedure, abridged: as §1
Assay [9] relates to CP211. A digest of the protocol: as §1
The test system of assay [10] is CP215. A digest of the protocol:
as §1

Assay [11] has as its system CP217. The procedure, abridged: as §1
Assay [12] has as its system CP237. The procedure, abridged:
as §1

The subject of assay [13] is CP238. A digest of the protocol: as §1
Assay [14] relates to CP247. A digest of the protocol:
as §1

Assay [15] relates to CP250. A digest of the protocol:
as §1

Assay [16] deals with CP252. The procedure, abridged: as §1
Assay [17] has as its system CP256. The procedure, abridged:
as §1

Assay [18] concerns CP260. A digest of the protocol: as §1
In assay [19] the test system is CP262. The procedure, abridged: as §1
Assay [20] has as its system CP265. A digest of the protocol: as §1

Inconclusive results are not listed. The source made the active and inactive calls. The call rests on the fitted dose curve; in most records, active means well fitted inhibition curve with a large enough effect; inconclusive means small, poorly fitted or top-dose-only effect; inactive means flat fitted curve, though single readings scatter.
Potency means the concentration at half of the fitted maximal effect.

On to `Nc1ccncc1`, for which the Potency result in [1], in assay [2], in assay [3], in assay [4], in assay [5] and in [6] was “inactive” each time. Further, the Potency result in [7], in assay [8], in assay [9], in assay [10], in assay [11] and in [12] was “inactive” throughout. For the same molecule, the Potency entry in assay [13], in assay [14], in assay [15], in [16], in assay [17] and in assay [18] was “inactive” throughout. In addition, the Potency result in assay [19] and in assay [20] was “inactive” in each case.

As for `c1ccc(C2CC2)c(OCC2=NCCN2)c1`, the Potency entry in assay [1], in assay [2], in [3], in [4], in [5] and in assay [6] was “inactive” each time. Besides, the Potency result in assay [7], in assay [8], in assay [9], in assay [10], in assay [11] and in assay [13] was “inactive” in each case. In addition, the Potency entry in assay [15], in assay [16], in assay [17], in assay [18] and in assay [20] was “inactive” in each case.

`CCC(C(N)=O)N1CCCC1=O` (stereo not drawn): the Potency result in [1], in assay [2], in assay [3], in assay [4], in [5] and in [6] was “inactive” in each case. In addition, the Potency result in [7], in [8], in assay [9], in [10], in [11] and in assay [12] was “inactive” each time. For the same molecule, the Potency entry in assay [13], in [14], in [15], in [16], in assay [17] and in assay [18] was “inactive” each time. The Potency result in assay [20] is “inactive”.

As for `NCC(O)c1ccc(O)cc1` (stereo not drawn), the Potency result in assay [1], in [2], in assay [3], in assay [4], in assay [5] and in assay [6] was “inactive” each time. Further, the Potency entry in assay [7], in [8], in assay [9], in assay [10], in [11] and in [12] was “inactive” each time. Further, the Potency result in assay [13], in assay [14], in [15], in [16], in assay [17] and in assay [18] was “inactive” in each case. Further, the Potency result in [19] and in [20] was “inactive” each time.

On to `Clc1ccc(COC(Cn2ccnc2)c2ccc(Cl)cc2Cl)cc1` (stereo not drawn), for which the Potency in [1] was 3.98 µM (active); in [2] it was 11.2 µM (active); in [3] it was 8.91 µM (active); in assay [4], 3.16 µM (active); in assay [5], 6.01 µM (active); in assay [6], 6.75 µM (active). Besides, the Potency was 15.1 µM (active) in assay [7]; 4.26 µM (active) in assay [8]; 9.53 µM (active) in assay [9]; 4.78 µM (active) in assay [10]; 2.51 µM (active) in [11]; 1.26 µM (active) in assay [12]. The Potency in assay [13] was 6.31 µM (active); in [14] it was 3.16 µM (active); in assay [15] it was 5.01 µM (active); in assay [16], 3.98 µM (active); in assay [17], 7.08 µM (active); in [18] it was 2.51 µM (active). In addition, the Potency is 4.78 µM (active) in assay [19] and 2.51 µM (active) in assay [20].

Turning to `CC1OC(C)OC(C)O1` (stereo not drawn), the Potency entry in assay [1], in assay [2], in [3], in [4], in [5] and in [6] was “inactive” each time. In addition, the Potency result in [7], in [8], in assay [9], in assay [10], in [11] and in [12] was “inactive” throughout. The Potency entry in [13], in assay [14], in assay [15], in assay [16], in [17] and in [18] was “inactive” each time. The Potency entry in assay [19] and in [20] was “inactive” in each case.

Take `CC1NCCOC1c1ccccc1` (stereo not drawn): the Potency result in [1], in assay [2], in assay [3], in assay [4], in assay [5] and in assay [6] was “inactive” in each case. In addition, the Potency result in assay [7], in assay [8], in assay [9], in assay [10], in [11] and in assay [13] was “inactive” in each case. The Potency result in [14], in assay [15], in assay [16], in [17], in [18] and in assay [19] was “inactive” in each case. For the same molecule, the Potency result in [20] is “inactive”.

Consider `Cc1ncc(CNC(=O)N(CCCl)N=O)c(N)n1`, for which the Potency result in assay [1], in assay [2], in [3], in assay [4], in assay [5] and in assay [6] was “inactive” each time. Also, the Potency result in [7], in [8], in assay [9], in assay [10], in assay [11] and in assay [12] was “inactive” each time. Further, the Potency entry in [13], in [14], in assay [15], in [16], in assay [17] and in assay [18] was “inactive” each time. Further, the Potency entry in [19] and in assay [20] was “inactive” throughout.

Take `O=P1(NCCCl)OCCCN1CCCl` (stereo not drawn): the Potency entry in [1], in assay [2], in [3], in assay [4], in assay [5] and in assay [6] was “inactive” in each case. In addition, the Potency result in assay [7], in assay [9], in [10], in assay [11], in [12] and in [13] was “inactive” in each case. Moreover, the Potency entry in assay [14], in assay [15], in [16], in [17], in [18] and in assay [19] was “inactive” each time. The Potency entry in assay [20] was “inactive”.

Turning to `CCCC1CCCCN1` (stereo not drawn), the Potency result in assay [1], in [2], in [3], in [4], in assay [5] and in assay [6] was “inactive” in each case. Moreover, the Potency entry in assay [7], in assay [8], in assay [10], in assay [11], in [12] and in [13] was “inactive” in each case. Moreover, the Potency result in assay [16], in assay [17], in assay [18], in assay [19] and in assay [20] was “inactive” in each case.

As for `C[C@]12C/C(=C/O)C(=O)C[C@@H]1CC[C@@H]1[C@@H]2CC[C@@]2(C)[C@H]1CC[C@]2(C)O`, the Potency result in assay [1], in assay [2], in [3], in assay [5], in assay [6] and in assay [7] was “inactive” each time. For the same molecule, the Potency entry in [8], in assay [9], in [10], in assay [11], in [12] and in assay [13] was “inactive” each time. The Potency result in assay [15], in assay [16], in assay [17], in assay [18], in assay [19] and in assay [20] was “inactive” each time.

On to `CCC1(C2=NCCN2)Cc2ccccc2O1` (stereo not drawn), for which the Potency is 8.91 µM (active) in [1], 10 µM (active) in assay [3], 10.7 µM (active) in assay [8] and 10 µM (active) in assay [12]. Also, the Potency entry in assay [5] and in assay [19] was “inactive” in each case.

On to `C=C1CC[C@@]2(O)[C@H]3Cc4ccc(O)c5c4[C@@]2(CCN3CC2CC2)[C@H]1O5`, for which the Potency result in [1], in assay [2], in assay [3], in assay [5], in assay [6] and in assay [7] was “inactive” throughout. Moreover, the Potency entry in assay [8], in [9], in assay [10], in [11], in assay [13] and in assay [14] was “inactive” throughout. Besides, the Potency entry in assay [15], in assay [16], in assay [17], in assay [19] and in assay [20] was “inactive” throughout.

As to `N[C@@H](Cc1ccc(N(CCCl)CCCl)cc1)C(=O)O`, the Potency result in [5], in assay [7], in assay [8], in [9], in assay [10] and in assay [17] was “inactive” throughout. Moreover, in [19], the Potency entry was “inactive”.

With `O=c1[nH]c2ccccc2n1CCCN1CCC(n2c(=O)[nH]c3cc(Cl)ccc32)CC1`, the Potency in assay [2] is 11.2 µM (active); in [4], 3.98 µM (active); in assay [12] it was 7.94 µM (active); in [18], 11.2 µM (active). Besides, the Potency result in assay [7] and in assay [19] was “inactive” throughout.

`CCCN1CCC[C@@H]2Cc3[nH]ncc3C[C@H]21`: the Potency entry in assay [5], in [6], in [7], in [8], in [9] and in assay [10] was “inactive” in each case. For the same molecule, the Potency entry in [19] is “inactive”.

For `O=[N+]([O-])c1cc([As](=O)(O)O)ccc1O`, the Potency in assay [4], in [11], in assay [12], in assay [15], in assay [16] and in [18] was 3.16 µM (active) in each case.

The record behind these values is PubChem BioAssay (NCATS).
